# Source: PubChem BioAssay (Broad Institute)
# Most compounds without a hit are left out; they make up all but 2.1% or so of the library.
# LMP1 NFkB inh: reduces LMP1-driven NF-kappaB luciferase signal. LMP1-induced NF-kappaB luciferase reporter cells, luminescence. AID 504558. 350,000 tested, 0.69% active. inhibition, % at 12.5 µM; in the data active means inhibition above about 41%;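 further: 0% = neutral control wells and 100% = reference inhibitor control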
# Shn3 3UTR inh: inhibitors of Schnurri-3 3'UTR reporter in osteoblasts; Clone20 osteoblast Shn3 3'UTR firefly luciferase, 24 h; inhibition, % at 12.5 µM; 360,000 tested, 0.52% active;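 active means mean inhibition of at least 75% with every replicate also reaching 75%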;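 further: 0% = median of neutral control wells and 100% = pilot-screen positive control compound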
# PAX8 inh HTS: lowers PAX8-driven luciferase in RMG-I cells | RMG-I TPO-luciferase reporter, SteadyGlo, 24 h | inhibition, % at 12.6 µM | 360,000 tested, 1.2% active;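 active means mean replicate inhibition at least 60% with every replicate also reaching 60%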;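 further: luciferase light reporting Pax8 driven TPO promoter activity; plate controls were median of neutral control wells for no effect and mitoxantrone controls for full effect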
# aSyn 5UTR inh: 5' untranslated region of α-synuclein, MLPCN primary screen | 300,000 tested, 0.82% active | alpha-synuclein 5'UTR reporter, inhibitor activity | inhibition, % (tested at 7.5 µM); in the data active means inhibition above about 60%;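 further: H4 neuroglioblastoma cells stably carrying SNCA 5'UTR luciferase fusion; 0% = DMSO wells and 100% = positive control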
# MITF TRPM1 inh: MITF TRPM1 promoter inhibition in SK-MEL-5 cells; 330,000 tested, 0.83% active; AID 488899; inhibition, % at 12.5 µM; SK-MEL-5 TRPM1 promoter luciferase, 24 h;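 active means mean inhibition across replicates of 60% or more, whatever share of single replicates reaches that level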
# * hit, by the source's call; nt = not tested or not shown; ! = not active in a repeat.
SMILES,LMP1 NFkB inh,Shn3 3UTR inh,PAX8 inh HTS,aSyn 5UTR inh,MITF TRPM1 inh
COc1ccc(N/C(N)=N/c2nc(C)cc(=O)[nH]2)cc1,85.7*,16.2,10.1,-18.8,8.1
Cc1ccc(C(=O)Nc2cc3ccccc3oc2=O)cc1,79.3*,81.4,40.3,111.1*,90.9*
c1ccc(CNc2c3ccccc3nc3ccccc23)cc1,-54.3,68.5,13.2,-332.2,75.5*
C[C@H](NC(=O)C[C@@H]1CC[C@H]2[C@@H](COC[C@H](O)CN2C(=O)Nc2ccccc2)O1)c1ccccc1,nt,nt,8.3,nt,nt
Cc1c(C(=O)Nn2cnnc2)oc2ccccc12,3.8,-13.8,nt,11.2,-5.0
O=C(Cc1ccccc1)NNC1=NS(=O)(=O)c2ccccc21,-7.5,0.0,-0.6,25.9,-2.1
COc1cccc(S(=O)(=O)N2CCCCN3[C@H](CO)[C@H](c4ccc(C#CC(C)C)cc4)[C@@H]3C2)c1,nt,nt,71.2*,nt,nt
CCCc1nc2oc3c(NCCCN(C)C)ncnc3c2c2c1CCCC2,-35.0,-71.8,6.8,107.7*,77.6*
CC(C)[C@H](NC(=O)OC(C)(C)C)c1nnc(S(=O)(=O)Cc2c(F)cccc2Cl)o1,30.4,94.7*,nt,-17.5,99.1*
C[C@H](CO)N1C[C@H](C)[C@@H](CN(C)Cc2ccc(C(F)(F)F)cc2)Oc2ccc(NS(=O)(=O)c3ccc(Cl)cc3)cc2CC1=O,nt,nt,101.9*,nt,nt
Cn1cccc1C(=O)OCC(=O)Nc1ccc2c(c1)CCC2,-19.0,-35.4,-193.5,-137.8,-75.8
Nc1nnc(SCc2ccccc2F)s1,-8.9,-11.0,-19.9,-17.0,-5.8
CN(C)C(=O)c1cccc(-c2ccccc2[C@@H]2[C@H](C#N)N(C(=O)C3CC3)[C@H]2CO)c1,nt,nt,-22.0,nt,nt
COCCn1c(SCc2ccc(C(=O)OC)o2)nnc1-c1c[nH]c2ccccc12,47.1*,-7.4,-8.9,11.4,-6.9
C[C@@H]1CN([C@@H](C)CO)C(=O)c2cc(NC(=O)Nc3ccccc3)ccc2O[C@@H](C)CCCCO[C@H]1CN(C)Cc1ccc(C(F)(F)F)cc1,nt,nt,71.7*,nt,nt
O=C(NCc1ccccc1)[C@]1(Cc2ccccc2)N=C(c2ccc(OCCCO)cc2)O[C@@H]1c1ccccc1,nt,nt,93.9*,nt,nt
CCc1cccc(C)c1NS(=O)(=O)Cc1ccccc1,4.5,0.2,25.3,10.8,18.4
O=C(CCN1C(=O)c2ccccc2S1(=O)=O)Nc1ccc2c(c1)OCCO2,3.6,-0.6,nt,1.4,3.5
Cc1ccc(-n2nc3c(N4CCC(C(=O)NCCc5cccs5)CC4)nnc(C)c3c2C)cc1,-9.1,53.2,71.4*,90.3*,88.6*
COc1cccc(-c2ccc3c(c2)[C@H]2[C@H](CCN2S(=O)(=O)c2ccc(F)cc2)[C@@H](CO)N3C)c1,nt,nt,67.3*,nt,nt
COC(=O)c1ccc(CSc2nc3c(c(=O)n2-c2ccc(C)cc2)SCC3)o1,70.4*,-1.6,7.6,14.1,-3.0
Cc1ccc(NC(=S)NCc2ccccn2)cc1,-3.9,-11.8,nt,-25.6,-6.6
C[C@H](CO)N1C[C@H](C)[C@@H](CN(C)Cc2ccc(Cl)c(Cl)c2)Oc2ccc(N(C)C)cc2CC1=O,nt,nt,74.8*,nt,nt
Cc1ccc(CNc2ncnc3[nH]ncc23)cc1,8.6,14.7,7.3,nt,-3.8
Cc1nc(NC(=O)c2ccco2)sc1-c1csc(Nc2ccc(Cl)cc2Cl)n1,-14.5,-17.0,19.7,-15.9,-14.6
SMILES,LMP1 NFkB inh,Shn3 3UTR inh,PAX8 inh HTS,aSyn 5UTR inh,MITF TRPM1 inh
COc1ccc(/C=N/Nc2cc(N3CCOCC3)ncn2)c(OC)c1,0.0,6.2,-10.1,-17.4,14.3
Nc1c(C(=O)NCc2ccccc2)sc2nc(N3CCOCC3)c3c(c12)CCCC3,9.0,23.3,nt,64.6*,3.0
COc1cc2c(c(OC)c1OC)-c1ccc(NC(=O)c3ccc(F)cc3)c(=O)cc1[C@@H](NC(C)=O)CC2,4.5,13.5,0.3,-25.9,13.0
Cc1cc(C(=O)COC(=O)C23CC4CC(CC(O)(C4)C2)C3)c(C)n1-c1c(C)n(C)n(-c2ccccc2)c1=O,1.6,0.2,11.5,21.8,1.4
COc1ccc(OC)c(NC(=O)C2CC(=O)n3ncnc3N2)c1 (stereo not drawn),4.7,-21.2,-7.9,-2.9,-1.2
COc1ccc(C(c2nnnn2C2CCCC2)N2CCN(c3ccccc3)CC2)cc1 (stereo not drawn),9.8,6.0,nt,6.7,1.1
